Results from PubChem BioAssay (NCI).
The panel holds about 83,000 compounds, 20% with a hit somewhere; the sample as a whole holds those more often.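 Assay: single dose, 48 h. Readout: percent growth (0 = no net growth; negative = cell death). Active: <10.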 Unmarked numbers belong to inactive results. Calls of active or inactive are those of the source.

What was measured:
Assay in all cases: NCI-60 one-dose screen, 48 h (100 = growth as untreated, 0 = no growth, -100 = all killed)
HOP-92 NSCLC = settings: 10 µM unless noted
COLO 205 colon = settings: 10 µM
MALME-3M melanoma = settings: 10 µM unless noted
SNB-75 CNS = settings: 10 µM unless noted
SNB-19 CNS = settings: 10 µM unless noted
U251 CNS = settings: 10 µM unless noted
EKVX NSCLC = settings: 10 µM unless noted
ACHN renal = settings: 10 µM unless noted
CCRF-CEM leukemia = settings: 10 µM unless noted
SR leukemia = settings: 10 µM
RPMI-8226 leukemia = settings: 10 µM unless noted
IGROV1 ovarian = settings: 10 µM
T-47D breast = settings: 10 µM unless noted
MDA-MB-435 melanoma = settings: 10 µM unless noted
HCT-116 colon = settings: 10 µM unless noted
NCI-H522 lung = settings: 10 µM unless noted
SK-MEL-2 melanoma = settings: 10 µM unless noted
TK-10 renal = settings: 10 µM unless noted
SK-MEL-5 melanoma = settings: 10 µM unless noted

SMILES | growth (HOP-92 NSCLC) | growth (COLO 205 colon) | growth (MALME-3M melanoma) | growth (SNB-75 CNS) | growth (SNB-19 CNS) | growth (U251 CNS) | growth (EKVX NSCLC) | growth (ACHN renal) | growth (CCRF-CEM leukemia) | growth (SR leukemia) | growth (RPMI-8226 leukemia) | growth (IGROV1 ovarian) | growth (T-47D breast) | growth (MDA-MB-435 melanoma) | growth (HCT-116 colon) | growth (NCI-H522 lung) | growth (SK-MEL-2 melanoma) | growth (TK-10 renal) | growth (SK-MEL-5 melanoma)
O=C(CC1(O)C(=O)Nc2ccc(F)cc21)c1ccc(C(=O)NCC2CCC3(CC2)OOC2(CCCCC2)OO3)cc1 (centres undefined) | -65.3% (active) | 33.7% | -35.8% (active) | 69.8% | 80.2% | 15.3% | -29.9% (active) | -25.2% (active) | -32.1% (active) | -43.2% (active) | 12.7% | 3.82% (active) | 29.6% | 63.8% | 69.7% | – | – | – | –
O=C(C(=O)N1CCCC1)c1cn(CCCCCn2cc(C(=O)C(=O)N3CCCC3)c3ccccc32)c2ccccc12 | 37.2% | – | 109% | 74.9% | 93.5% | 88% | 75.5% | 87.8% | -26.6% (active) | 67.7% | 66.2% | – | 91.3% | 87.6% | – | 89.5% | 114% | 112% | –
ClCCN(CCCl)c1ccc(/C=C\c2ccnc3ccccc23)cc1 | 46.6% | 88.8% | 74.4% | 84.6% | 88.8% | 76.4% | 81% | – | 71% | 48.2% | – | 81.6% | 63.1% | 76% | 52.2% | – | – | – | 71.2%
COc1ccc(C(=O)c2ccc([As]=O)cc2)cc1 (centres undefined) | -96.1% (active) | – | -87% (active) | -97% (active) | -81.4% (active) | -98.1% (active) | -98.1% (active) | -91.8% (active) | – | -23.8% (active) | -24% (active) | -29.3% (active) | -77.6% (active) | -80.9% (active) | -83.3% (active) | -84.1% (active) | -94% (active) | -100% (active) | -99.5% (active)
N#C[Se]CCCNS(=O)(=O)C1CC2C=CC1C2 (centres undefined) | -73.1% (active) | -39% (active) | -55.5% (active) | – | -42.3% (active) | -76.6% (active) | -96% (active) | -67% (active) | – | 7.66% (active) | -29.5% (active) | – | 30.6% | -41.2% (active) | -31.9% (active) | – | -24.4% (active) | -66.4% (active) | -70.8% (active)
O=C1NC2(CCNCC2)Nc2ccccc21 | 107% | – | 117% | 82.8% | 96.2% | 91.2% | 109% | 110% | 94.9% | 86.9% | – | – | 109% | 104% | 100% | 97.5% | 98.1% | 98.3% | 114%
[Cl][Hg][n]1cnc2c(Cl)c(Cl)c(Cl)cc21 | 116% | – | 97.6% | 104% | 102% | 78.2% | 81.7% | 97.9% | 102% | 80.1% | 98.9% | 99.7% | 72.2% | 107% | 103% | 50.2% | – | 108% | 102%
COP(=S)(OC)Oc1ccc(SC)c(C)c1 | 72.6% | 101% | 105% | – | 109% | – | 106% | 101% | 113% | – | – | – | 96.6% | 100% | 103% | 94.8% | 103% | 124% | 98.9%
CCC1CN1P(=O)(OCCOC)N1CC1CC (centres undefined) | 98.4% | 119% | 110% | 92.9% | 104% | 102% | – | 103% | – | 93.8% | 105% | 111% | – | 98.9% | 104% | – | 126% | 123% | 109%
COc1ccc(C2SCC(=O)Nc3c2c(C)nn3-c2nc3ccc(C)cc3s2)cc1O (centres undefined) | 28.9% | 35.1% | 43.5% | 32.6% | 53.8% | 31.3% | – | 44.2% | – | 9.81% (active) | 38.8% | 52.7% | – | -25.5% (active) | 34.1% | 1.68% (active) | -1.24% (active) | 71.6% | 16.6%
